Among the data in ChEMBL document CHEMBL1961873, “Compounds: GSK PKIS; Assays: Nanosyn kinase panel” (2012) are inhibition values, retold here.

The target in test [1] is T1, Tyrosine-protein kinase receptor TYRO3 (Homo sapiens) (UniProt Q06418).
T1 sequence (whole entry): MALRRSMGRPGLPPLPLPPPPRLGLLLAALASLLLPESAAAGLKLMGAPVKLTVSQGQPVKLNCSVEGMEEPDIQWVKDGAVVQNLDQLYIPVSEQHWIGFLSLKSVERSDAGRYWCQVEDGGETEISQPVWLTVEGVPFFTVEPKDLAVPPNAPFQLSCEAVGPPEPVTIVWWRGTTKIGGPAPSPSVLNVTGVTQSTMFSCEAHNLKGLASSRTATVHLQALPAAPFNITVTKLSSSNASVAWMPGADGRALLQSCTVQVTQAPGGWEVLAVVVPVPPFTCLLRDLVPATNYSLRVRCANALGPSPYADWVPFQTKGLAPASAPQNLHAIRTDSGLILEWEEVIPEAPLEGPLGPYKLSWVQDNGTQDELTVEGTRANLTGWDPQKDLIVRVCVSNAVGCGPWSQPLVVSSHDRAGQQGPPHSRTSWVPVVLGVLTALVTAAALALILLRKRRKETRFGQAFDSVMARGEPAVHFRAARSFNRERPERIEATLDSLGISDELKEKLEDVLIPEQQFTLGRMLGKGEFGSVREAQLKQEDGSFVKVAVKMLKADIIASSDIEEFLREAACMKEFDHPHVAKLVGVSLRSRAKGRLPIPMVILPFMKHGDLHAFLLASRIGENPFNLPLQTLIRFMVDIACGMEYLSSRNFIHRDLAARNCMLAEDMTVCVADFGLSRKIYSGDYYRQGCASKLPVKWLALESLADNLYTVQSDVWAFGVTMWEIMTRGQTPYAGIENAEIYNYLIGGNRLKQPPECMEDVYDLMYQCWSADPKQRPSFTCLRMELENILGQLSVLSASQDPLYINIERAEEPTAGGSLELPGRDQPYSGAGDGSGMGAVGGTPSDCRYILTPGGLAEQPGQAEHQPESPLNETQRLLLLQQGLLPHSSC
The note with it: at 1 µM.

For test [2], the target named is Tyrosine-protein kinase Yes (Homo sapiens) (UniProt P07947). The conditions noted are these: at 0.1 µM.
Tyrosine-protein kinase Yes (Homo sapiens), sequence (P07947 2-543 limits assumed): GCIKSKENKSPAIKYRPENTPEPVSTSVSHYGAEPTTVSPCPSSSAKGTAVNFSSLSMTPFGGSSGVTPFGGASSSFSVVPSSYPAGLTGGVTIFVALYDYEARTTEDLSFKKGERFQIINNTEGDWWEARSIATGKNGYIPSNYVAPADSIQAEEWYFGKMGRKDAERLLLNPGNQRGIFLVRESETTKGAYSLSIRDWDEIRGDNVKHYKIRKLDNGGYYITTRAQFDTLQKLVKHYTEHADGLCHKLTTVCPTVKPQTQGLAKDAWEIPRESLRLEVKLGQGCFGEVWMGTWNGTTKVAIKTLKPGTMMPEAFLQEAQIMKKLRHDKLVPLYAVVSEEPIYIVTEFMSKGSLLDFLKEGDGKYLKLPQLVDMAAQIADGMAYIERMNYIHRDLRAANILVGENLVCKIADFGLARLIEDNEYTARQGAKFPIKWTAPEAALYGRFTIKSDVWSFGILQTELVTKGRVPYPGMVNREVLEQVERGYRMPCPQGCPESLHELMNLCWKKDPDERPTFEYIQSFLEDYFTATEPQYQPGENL
Test [3] shares this target. The note with it: at 1 µM.
Test [4] addresses T2, Tyrosine-protein kinase ZAP-70 (Homo sapiens) (UniProt P43403).
T2 sequence (whole entry): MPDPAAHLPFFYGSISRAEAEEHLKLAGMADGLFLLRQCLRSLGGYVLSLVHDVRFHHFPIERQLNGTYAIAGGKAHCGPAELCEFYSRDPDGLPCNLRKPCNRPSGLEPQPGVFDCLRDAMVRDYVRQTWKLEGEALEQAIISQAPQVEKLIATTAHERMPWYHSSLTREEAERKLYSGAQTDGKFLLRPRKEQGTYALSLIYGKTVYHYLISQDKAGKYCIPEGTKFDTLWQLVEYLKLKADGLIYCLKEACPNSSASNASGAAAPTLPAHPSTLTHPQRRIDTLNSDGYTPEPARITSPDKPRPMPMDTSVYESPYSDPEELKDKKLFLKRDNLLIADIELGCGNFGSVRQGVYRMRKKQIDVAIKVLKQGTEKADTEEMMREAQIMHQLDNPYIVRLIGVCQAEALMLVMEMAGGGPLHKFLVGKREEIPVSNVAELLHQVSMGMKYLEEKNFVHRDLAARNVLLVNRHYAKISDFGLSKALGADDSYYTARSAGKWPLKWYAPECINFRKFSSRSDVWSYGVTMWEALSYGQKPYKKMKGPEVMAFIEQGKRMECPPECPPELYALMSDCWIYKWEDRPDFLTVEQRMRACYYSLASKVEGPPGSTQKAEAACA
The note with it: at 0.1 µM.

Test [5] concerns the target T2, Tyrosine-protein kinase ZAP-70 (Homo sapiens). The note with it: at 1 µM.
Test [6] concerns the target Serine/threonine-protein kinase B-raf (Homo sapiens) (UniProt P15056). The conditions noted are these: at 0.1 µM.
Test [7] shares this target. The conditions noted are these: at 1 µM.
The test system of test [8] is Serine/threonine-protein kinase B-raf (Homo sapiens), P15056 [V600E]. The note with it: at 0.1 µM.
Serine/threonine-protein kinase B-raf (Homo sapiens), P15056 [V600E], sequence (P15056 whole entry V600E): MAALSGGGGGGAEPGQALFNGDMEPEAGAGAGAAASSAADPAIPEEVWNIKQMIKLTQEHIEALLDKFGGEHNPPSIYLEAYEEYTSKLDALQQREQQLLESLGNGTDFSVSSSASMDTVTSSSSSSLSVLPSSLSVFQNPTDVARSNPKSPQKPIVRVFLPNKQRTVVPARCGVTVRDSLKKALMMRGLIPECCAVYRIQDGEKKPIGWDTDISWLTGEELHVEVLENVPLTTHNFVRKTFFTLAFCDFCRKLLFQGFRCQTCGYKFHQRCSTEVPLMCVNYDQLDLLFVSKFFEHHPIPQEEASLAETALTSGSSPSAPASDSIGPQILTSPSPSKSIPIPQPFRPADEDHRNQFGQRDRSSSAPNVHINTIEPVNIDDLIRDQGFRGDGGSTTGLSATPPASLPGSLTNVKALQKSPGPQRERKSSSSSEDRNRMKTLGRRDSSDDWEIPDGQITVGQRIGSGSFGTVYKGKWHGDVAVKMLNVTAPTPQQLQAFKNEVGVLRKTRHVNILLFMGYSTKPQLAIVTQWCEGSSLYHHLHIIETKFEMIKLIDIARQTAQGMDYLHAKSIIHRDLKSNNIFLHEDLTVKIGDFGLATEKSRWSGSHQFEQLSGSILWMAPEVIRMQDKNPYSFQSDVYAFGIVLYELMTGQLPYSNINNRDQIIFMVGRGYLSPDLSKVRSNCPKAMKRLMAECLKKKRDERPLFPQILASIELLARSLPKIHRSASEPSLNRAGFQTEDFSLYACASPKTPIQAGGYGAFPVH
Test [9] has the same test system. The conditions noted are these: at 1 µM.
Test [10] deals with RAF proto-oncogene serine/threonine-protein kinase (Homo sapiens) (UniProt P04049). The conditions noted are these: at 0.1 µM.
RAF proto-oncogene serine/threonine-protein kinase (Homo sapiens), sequence (P04049 whole entry): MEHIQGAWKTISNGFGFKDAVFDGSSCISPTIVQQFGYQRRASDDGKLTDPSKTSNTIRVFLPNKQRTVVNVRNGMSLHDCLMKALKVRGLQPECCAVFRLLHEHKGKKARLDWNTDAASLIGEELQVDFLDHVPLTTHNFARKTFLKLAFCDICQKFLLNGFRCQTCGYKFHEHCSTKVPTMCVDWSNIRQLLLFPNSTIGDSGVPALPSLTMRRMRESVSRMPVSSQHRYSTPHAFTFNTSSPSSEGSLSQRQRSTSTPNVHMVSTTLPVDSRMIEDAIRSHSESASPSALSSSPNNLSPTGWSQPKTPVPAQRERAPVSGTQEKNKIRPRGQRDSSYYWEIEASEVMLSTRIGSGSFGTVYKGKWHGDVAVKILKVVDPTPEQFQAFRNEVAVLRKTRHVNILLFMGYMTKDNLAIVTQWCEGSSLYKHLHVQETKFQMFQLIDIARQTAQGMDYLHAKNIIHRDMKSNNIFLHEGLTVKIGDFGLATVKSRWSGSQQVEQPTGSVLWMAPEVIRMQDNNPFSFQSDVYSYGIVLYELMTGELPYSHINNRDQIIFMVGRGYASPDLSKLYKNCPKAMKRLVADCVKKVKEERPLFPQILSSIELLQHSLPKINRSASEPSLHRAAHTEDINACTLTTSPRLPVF
The target is the same in test [11]. The note with it: at 1 µM.
Test [12] concerns the target T3, Interleukin-1 receptor-associated kinase 4 (Homo sapiens) (UniProt Q9NWZ3).
T3 sequence (whole entry): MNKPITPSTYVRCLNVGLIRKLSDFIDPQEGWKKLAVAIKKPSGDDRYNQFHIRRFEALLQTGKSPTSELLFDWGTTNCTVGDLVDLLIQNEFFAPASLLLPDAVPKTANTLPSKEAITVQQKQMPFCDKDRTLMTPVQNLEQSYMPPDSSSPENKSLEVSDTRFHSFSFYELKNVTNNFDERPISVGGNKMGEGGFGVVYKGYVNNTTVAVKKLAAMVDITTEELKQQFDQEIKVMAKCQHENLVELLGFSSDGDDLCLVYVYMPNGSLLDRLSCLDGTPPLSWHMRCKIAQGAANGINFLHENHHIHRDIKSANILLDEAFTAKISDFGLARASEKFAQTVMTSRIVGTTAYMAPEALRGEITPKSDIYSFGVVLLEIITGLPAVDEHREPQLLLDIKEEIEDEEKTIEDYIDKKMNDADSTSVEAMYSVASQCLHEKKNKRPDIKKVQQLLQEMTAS
The note with it: at 0.1 µM.

The target in test [13] is T3, Interleukin-1 receptor-associated kinase 4 (Homo sapiens). The conditions noted are these: at 1 µM.
Test [14] addresses Leucine-rich repeat serine/threonine-protein kinase 2 (Homo sapiens) (UniProt Q5S007). The note with it: at 0.1 µM.
For test [15] the target is unchanged. The note with it: at 1 µM.
Test [16] has as its system Leucine-rich repeat serine/threonine-protein kinase 2 (Homo sapiens), Q5S007 [G2019S]. The note with it: at 0.1 µM.
For test [17] the test system is unchanged. The conditions noted are these: at 1 µM.

Serine/threonine-protein kinase B-raf (Homo sapiens), sequence (P15056 whole entry): as the sequence (P15056 whole entry V600E) above, with E600V counted along it
Leucine-rich repeat serine/threonine-protein kinase 2 (Homo sapiens), sequence (Q5S007 whole entry): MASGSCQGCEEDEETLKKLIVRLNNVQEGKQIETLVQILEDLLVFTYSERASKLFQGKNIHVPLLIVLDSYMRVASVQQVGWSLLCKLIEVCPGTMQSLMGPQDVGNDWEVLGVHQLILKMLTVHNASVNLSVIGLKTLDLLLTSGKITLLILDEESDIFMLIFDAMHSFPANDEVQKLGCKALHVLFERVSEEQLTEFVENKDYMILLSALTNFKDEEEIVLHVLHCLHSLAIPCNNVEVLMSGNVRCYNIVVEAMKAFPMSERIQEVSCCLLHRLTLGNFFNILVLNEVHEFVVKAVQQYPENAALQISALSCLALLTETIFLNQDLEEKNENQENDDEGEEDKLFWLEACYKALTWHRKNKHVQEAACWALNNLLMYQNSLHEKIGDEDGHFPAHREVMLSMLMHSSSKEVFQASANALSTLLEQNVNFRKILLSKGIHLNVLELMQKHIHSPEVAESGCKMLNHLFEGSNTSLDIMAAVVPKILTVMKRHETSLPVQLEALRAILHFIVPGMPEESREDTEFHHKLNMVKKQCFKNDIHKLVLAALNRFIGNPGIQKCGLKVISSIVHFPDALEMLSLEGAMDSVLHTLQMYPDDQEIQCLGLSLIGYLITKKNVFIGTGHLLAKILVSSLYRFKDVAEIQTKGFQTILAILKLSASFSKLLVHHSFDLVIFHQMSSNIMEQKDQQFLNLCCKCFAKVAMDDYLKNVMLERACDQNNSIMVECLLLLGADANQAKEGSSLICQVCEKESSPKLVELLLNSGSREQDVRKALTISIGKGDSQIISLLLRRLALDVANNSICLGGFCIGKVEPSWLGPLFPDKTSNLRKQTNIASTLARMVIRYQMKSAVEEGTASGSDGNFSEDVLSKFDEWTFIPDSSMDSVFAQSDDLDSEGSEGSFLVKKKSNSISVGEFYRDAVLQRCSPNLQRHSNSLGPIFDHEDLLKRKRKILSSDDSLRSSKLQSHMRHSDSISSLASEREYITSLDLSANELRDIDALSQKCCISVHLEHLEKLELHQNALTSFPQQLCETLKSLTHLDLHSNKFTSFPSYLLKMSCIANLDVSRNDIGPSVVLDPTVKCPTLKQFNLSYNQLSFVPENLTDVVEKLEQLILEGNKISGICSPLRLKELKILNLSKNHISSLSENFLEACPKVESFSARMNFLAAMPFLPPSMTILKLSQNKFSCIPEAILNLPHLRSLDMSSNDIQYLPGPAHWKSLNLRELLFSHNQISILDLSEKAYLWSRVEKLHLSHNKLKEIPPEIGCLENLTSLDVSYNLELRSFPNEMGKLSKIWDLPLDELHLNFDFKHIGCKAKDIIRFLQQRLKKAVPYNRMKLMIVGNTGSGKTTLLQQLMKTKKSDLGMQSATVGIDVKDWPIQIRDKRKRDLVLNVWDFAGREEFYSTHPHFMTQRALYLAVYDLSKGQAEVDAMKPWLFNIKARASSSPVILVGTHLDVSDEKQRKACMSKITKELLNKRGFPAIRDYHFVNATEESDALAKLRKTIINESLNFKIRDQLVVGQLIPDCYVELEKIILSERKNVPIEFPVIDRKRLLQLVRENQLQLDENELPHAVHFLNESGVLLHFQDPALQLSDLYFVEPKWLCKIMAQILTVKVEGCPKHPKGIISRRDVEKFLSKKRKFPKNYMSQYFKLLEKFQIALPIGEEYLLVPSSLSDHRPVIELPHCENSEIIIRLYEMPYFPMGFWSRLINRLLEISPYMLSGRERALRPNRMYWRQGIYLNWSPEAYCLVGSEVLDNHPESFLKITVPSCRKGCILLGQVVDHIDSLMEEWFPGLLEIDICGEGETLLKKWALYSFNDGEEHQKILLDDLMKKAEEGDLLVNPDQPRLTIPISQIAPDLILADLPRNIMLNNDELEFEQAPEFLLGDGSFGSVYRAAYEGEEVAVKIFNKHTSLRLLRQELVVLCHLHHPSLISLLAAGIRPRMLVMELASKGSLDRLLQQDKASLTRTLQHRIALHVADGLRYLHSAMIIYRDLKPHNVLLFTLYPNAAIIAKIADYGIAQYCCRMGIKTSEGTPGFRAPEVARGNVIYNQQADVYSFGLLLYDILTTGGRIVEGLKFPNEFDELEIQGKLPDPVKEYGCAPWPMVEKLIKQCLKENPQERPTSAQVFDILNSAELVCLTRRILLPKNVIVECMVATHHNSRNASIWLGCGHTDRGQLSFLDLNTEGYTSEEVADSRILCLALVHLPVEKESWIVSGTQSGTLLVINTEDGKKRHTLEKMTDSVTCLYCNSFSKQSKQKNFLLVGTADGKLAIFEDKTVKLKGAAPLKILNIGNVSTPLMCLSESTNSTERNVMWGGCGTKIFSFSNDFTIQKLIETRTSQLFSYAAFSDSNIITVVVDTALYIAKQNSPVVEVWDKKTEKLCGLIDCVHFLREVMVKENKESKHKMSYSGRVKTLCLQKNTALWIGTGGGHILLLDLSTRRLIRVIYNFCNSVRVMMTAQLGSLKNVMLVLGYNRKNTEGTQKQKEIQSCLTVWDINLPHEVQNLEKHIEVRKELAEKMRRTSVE
Leucine-rich repeat serine/threonine-protein kinase 2 (Homo sapiens), Q5S007 [G2019S], sequence (Q5S007 whole entry G2019S): as the sequence (Q5S007 whole entry) above, with G2019S counted along it

One may read the inhibition as the relative decrease from the control value, in per cent. For the compound `COc1cc2ncn(-c3cc(O[C@H](C)c4ccccc4Cl)c(C(N)=O)s3)c2cc1OC`, the inhibition in test [1] came out at 37.6%; in test [2], 4.24%; in test [3], 17.8%; in test [4] it was 2.5%; in test [5], 7.57%; in test [6] it was 4.31%. Further, the inhibition in test [7] was 3.59%; in test [8], 4.51%; in [9], 3.77%; in test [10], 1.34%; in test [11], 2.16%; in test [12], -1.67%. In addition, the inhibition in test [13] stood at 3.82%; in [14], 5.85%; in test [15], 21.6%; in test [16], 12.1%; in test [17], 51.9%.

For `CCn1c(-c2nonc2N)nc2c(C#CC(C)(C)O)nc(OC[C@@H](N)c3ccccc3)cc21`, the inhibition in test [1] was 0.45%; in test [2], 0.68%; in test [3] it was 0.4%; in [4] it was -0.65%; in test [5], -0.38%; in test [6], -0.61%. For the same compound, the inhibition in [7] was 3.45%; in test [8], -0.86%; in test [9] it was 3.32%; in [10] it was -1.41%; in [11], 3.8%; in test [12] it was -2.13%. The inhibition was 0.37% in test [13]; 2.04% in test [14]; 8.46% in [15]; 2.34% in test [16]; 19.7% in test [17].

On to `CN(C)c1cc2c(Nc3ccc4nc(Cc5ccccc5)[nH]c4c3)ncnc2cn1`, for which the inhibition in test [1] worked out at 4.25%; in test [2], 9.2%; in [3], 37%; in test [4], 6.34%; in test [5], 12.4%; in test [6] it was 7.82%. Moreover, the inhibition in test [7] was 7.35%; in test [8] it was 7.73%; in [9] it was 11.2%; in [10], -7.41%; in test [11] it was -7.27%; in [12], 2.36%. Moreover, the inhibition in [13] was 1.94%; in test [14], 5.94%; in test [15], 7.11%; in [16], 5.3%; in test [17], 13.7%.

Turning to `Cc1ccc(NC(=O)c2ccnc(N3CCCC3)c2)cc1-c1ccc(C(=O)NCC2CC2)cc1`, the inhibition in test [1] is 1.97%; in test [2], 2.17%; in test [3], 3.08%; in [4] it was -2.27%; in [5], 0.03%; in test [6], 8.24%. Also, the inhibition is 14.7% in [7]; 7.57% in [8]; 15% in [9]; 4.02% in test [10]; -6.49% in test [11]; -0.18% in test [12]. Further, the inhibition was found to be 2.34% in test [13]; 1.63% in test [14]; 6.13% in test [15]; 4.42% in test [16]; 7.81% in test [17].

With `CCCN1CCC(Oc2cc(Nc3nc(Nc4cccc(F)c4C(N)=O)c4cc[nH]c4n3)c(OC)cc2Cl)CC1`, the inhibition is 1.14% in test [1]; 1.16% in [2]; 1.57% in test [3]; -1.5% in test [4]; 0.24% in [5]; 2.31% in test [6]. Moreover, the inhibition in test [7] is 24.1%; in test [8], 1.35%; in [9], 23.7%; in test [10], -1.14%; in test [11] it was 5.41%; in test [12] it was -2.83%. The inhibition in [13] came to 2.25%; in [14] it was 11.5%; in [15], 19.6%; in test [16], 12.8%; in test [17], 55.9%.

For the compound `COc1ccc(-c2nn3ncccc3c2-c2ccnc(Nc3ccc(Cl)c(C(F)(F)F)c3)n2)cc1`, the inhibition in test [1] is 3.05%; in [2] it was 7.39%; in test [3], 46.2%; in [4], 0.91%; in test [5], -1.1%; in test [6], 3.94%. For the same compound, the inhibition in test [7] was 4.03%; in [8] it was 3.98%; in [9], 3.99%; in test [10] it was -1.5%; in test [11], -8.01%; in test [12], 2.17%. Further, the inhibition in test [13] turned out to be 0.42%; in test [14], 0.37%; in test [15], 1.12%; in test [16], 2.99%; in test [17], 3.98%.

Turning to `Nc1nc(-c2ccc3c(c2)C(=Cc2cc(Br)c(O)c(Br)c2)C(=O)N3)cs1`, the inhibition was 2.67% in test [1]; -4.7% in [2]; 6.08% in test [3]; 0.01% in [4]; -1.62% in test [5]; 4.51% in [6]. Moreover, the inhibition is 13.7% in [7]; 3.07% in test [8]; 14.7% in [9]; 2.35% in [10]; 26.7% in test [11]; 3.08% in test [12]. Further, the inhibition was -0.15% in [13]; 0.74% in test [14]; 14.2% in [15]; 10.3% in [16]; 43.5% in [17].
